Data on twelve sequences can be found in paper PMC5700166.

Residue numbers refer to the chain shown, from its start.

Test in all cases: protein-binding microarray (PBM); PBM: ~300 nM protein, 6 mM HEPES pH 7.8, 80 mM KCl, 0.5 mM EDTA, 0.5 mM EGTA, 6% glycerol, 35 ng/ul poly-dIdC, 1% milk, 1 h, room temperature; Ap Aiptasia and Nv Nematostella (sea anemones) / Co Capsaspora / Aq Amphimedon (sponge) / Dm Drosophila / Hu human; RHD is the Rel homology domain; high values mean tight binding
What all share (conditions): dsDNA, one strand shown

For one test, the target named is T1, GST-Ap-NF-kB RHD (Exaiptasia pallida (Aiptasia), UniProt A0A913YAJ5 2-422).
T1 sequence: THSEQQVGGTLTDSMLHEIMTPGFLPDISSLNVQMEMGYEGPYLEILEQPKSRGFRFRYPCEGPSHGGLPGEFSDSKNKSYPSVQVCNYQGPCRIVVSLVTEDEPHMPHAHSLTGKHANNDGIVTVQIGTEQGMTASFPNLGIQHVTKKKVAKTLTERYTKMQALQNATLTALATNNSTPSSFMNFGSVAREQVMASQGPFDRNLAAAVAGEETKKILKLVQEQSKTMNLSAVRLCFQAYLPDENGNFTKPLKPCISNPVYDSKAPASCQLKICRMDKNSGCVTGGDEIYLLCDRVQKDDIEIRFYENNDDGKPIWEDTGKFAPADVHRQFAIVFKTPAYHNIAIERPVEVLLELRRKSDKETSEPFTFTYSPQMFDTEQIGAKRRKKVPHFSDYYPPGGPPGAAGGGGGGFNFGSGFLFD

The target in test [1] is T2, GST-Nv-NF-kB (Cys allele) (Nematostella vectensis, UniProt E5G601 2-411).
T2 sequence: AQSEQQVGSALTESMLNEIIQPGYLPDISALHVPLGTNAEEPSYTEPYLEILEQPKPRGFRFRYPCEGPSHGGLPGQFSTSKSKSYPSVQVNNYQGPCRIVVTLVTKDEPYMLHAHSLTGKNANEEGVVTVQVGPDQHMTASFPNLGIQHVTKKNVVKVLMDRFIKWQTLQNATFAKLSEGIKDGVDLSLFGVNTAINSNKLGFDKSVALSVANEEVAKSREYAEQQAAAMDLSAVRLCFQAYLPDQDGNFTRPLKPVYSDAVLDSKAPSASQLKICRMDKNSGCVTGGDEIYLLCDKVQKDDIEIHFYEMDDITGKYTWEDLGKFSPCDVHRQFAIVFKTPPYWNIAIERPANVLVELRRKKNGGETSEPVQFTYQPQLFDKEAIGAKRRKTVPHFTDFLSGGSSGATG

In test [2] the target is T3, GST-Nv-NF-kB (Ser allele) (Nematostella vectensis, UniProt A7UNT2 2-411).
T3 sequence: T2 sequence with Q21R, C66S, S207N, E215Q, V217A, E225K, A268E, D399E

Another test addresses T4, GST-Co-NF-kB (Capsaspora owczarzaki, UniProt F1ARL5 200-546).
T4 sequence: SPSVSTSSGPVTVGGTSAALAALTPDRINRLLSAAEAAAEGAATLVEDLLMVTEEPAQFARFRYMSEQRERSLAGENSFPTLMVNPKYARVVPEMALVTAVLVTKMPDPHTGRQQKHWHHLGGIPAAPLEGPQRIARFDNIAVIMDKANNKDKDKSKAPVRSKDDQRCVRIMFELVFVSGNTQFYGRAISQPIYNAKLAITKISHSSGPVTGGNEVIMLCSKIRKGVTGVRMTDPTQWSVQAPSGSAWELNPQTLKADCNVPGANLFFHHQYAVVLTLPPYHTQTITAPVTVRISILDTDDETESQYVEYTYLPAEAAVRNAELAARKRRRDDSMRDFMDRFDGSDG

The target of another test is T5, GST-Dm-Relish (Drosophila melanogaster, UniProt Q94527 99-473).
T5 sequence: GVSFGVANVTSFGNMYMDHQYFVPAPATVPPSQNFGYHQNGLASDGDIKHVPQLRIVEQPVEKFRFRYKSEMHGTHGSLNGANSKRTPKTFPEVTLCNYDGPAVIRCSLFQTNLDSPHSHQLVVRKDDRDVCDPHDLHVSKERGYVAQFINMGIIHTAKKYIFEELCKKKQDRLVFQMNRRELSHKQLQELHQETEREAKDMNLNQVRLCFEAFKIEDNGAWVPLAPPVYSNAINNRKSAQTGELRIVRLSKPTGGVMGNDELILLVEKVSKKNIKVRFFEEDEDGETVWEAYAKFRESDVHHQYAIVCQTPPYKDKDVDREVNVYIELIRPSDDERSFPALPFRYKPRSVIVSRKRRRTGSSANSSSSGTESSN

A further test addresses T6, GST-Aq-NF-kB (Amphimedon queenslandica, UniProt A9Y5G7 2-389).
T6 sequence: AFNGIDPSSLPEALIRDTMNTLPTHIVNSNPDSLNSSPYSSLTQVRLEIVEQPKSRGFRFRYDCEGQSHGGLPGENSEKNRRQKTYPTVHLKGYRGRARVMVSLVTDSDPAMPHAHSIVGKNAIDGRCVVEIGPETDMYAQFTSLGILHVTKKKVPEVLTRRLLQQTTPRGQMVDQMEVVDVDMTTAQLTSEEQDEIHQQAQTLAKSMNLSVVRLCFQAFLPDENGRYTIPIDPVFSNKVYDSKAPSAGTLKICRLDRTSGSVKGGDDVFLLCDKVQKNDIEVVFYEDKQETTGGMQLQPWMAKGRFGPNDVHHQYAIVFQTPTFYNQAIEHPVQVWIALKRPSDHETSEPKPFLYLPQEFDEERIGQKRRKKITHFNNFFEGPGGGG

The target in a further test is GST-Hu-p50 (Homo sapiens, UniProt P19838 7-356).
Sequence of GST-Hu-p50 (P19838 7-356): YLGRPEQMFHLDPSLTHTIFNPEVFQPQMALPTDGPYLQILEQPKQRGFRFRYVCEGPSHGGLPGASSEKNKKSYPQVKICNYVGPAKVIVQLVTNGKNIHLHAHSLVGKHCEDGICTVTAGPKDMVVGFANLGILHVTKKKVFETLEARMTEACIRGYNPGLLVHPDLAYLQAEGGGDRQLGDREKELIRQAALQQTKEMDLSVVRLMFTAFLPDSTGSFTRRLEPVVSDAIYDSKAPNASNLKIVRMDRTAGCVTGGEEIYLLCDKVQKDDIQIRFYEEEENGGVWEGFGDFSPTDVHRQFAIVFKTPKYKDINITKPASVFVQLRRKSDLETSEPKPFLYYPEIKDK

As to “CCGATTAACATCAGAAGATCCCCTGATGTTAATCGGGTCTTGATTCGCTTGACGCTGCTG”, the binding signal with GST-Ap-NF-kB RHD is 7.16 z-score; in test [1], 6.92 z-score; in test [2], 6.96 z-score; with GST-Co-NF-kB it was 2.91 z-score; with GST-Dm-Relish, 7.44 z-score; with GST-Aq-NF-kB it was 6.44 z-score. The sequence further showed a binding signal with GST-Hu-p50 of 5.61 z-score.
As to “CCGATTAACATCAGGGATTACCCTGATGTTAATCGGGTCTTGATTCGCTTGACGCTGCTG”, the binding signal with GST-Ap-NF-kB RHD was 8.01 z-score; in test [1] it was 10 z-score; in test [2], 7.06 z-score; with GST-Co-NF-kB it was 2.89 z-score; with GST-Dm-Relish it was 9.47 z-score; in the test with GST-Aq-NF-kB it was 8.71 z-score. The sequence also came in with a binding signal with GST-Hu-p50 of 4.78 z-score.
On to “CCGATTAACATCACGGGATCCCCTGATGTTAATCGGGTCTTGATTCGCTTGACGCTGCTG”, for which the binding signal was 7.35 z-score with GST-Ap-NF-kB RHD; 4.81 z-score in test [1]; 6.31 z-score in test [2]; 3.23 z-score with GST-Co-NF-kB; 9.23 z-score with GST-Dm-Relish; 5.41 z-score in the test with GST-Aq-NF-kB. In the test with GST-Hu-p50, this sequence showed a binding signal of 4.53 z-score.
Turning to “CCGATTAACATCAGGGGGTTACCTGATGTTAATCGGGTCTTGATTCGCTTGACGCTGCTG”, the binding signal was 8.27 z-score in the test with GST-Ap-NF-kB RHD; 6.63 z-score in test [1]; 5.92 z-score in test [2]; 4.04 z-score with GST-Co-NF-kB; 9.18 z-score with GST-Dm-Relish; 8.61 z-score with GST-Aq-NF-kB. Besides, the binding signal in the test with GST-Hu-p50 worked out at 5.51 z-score.
Turning to “CCGATTAACATCACGAAACCCCCTGATGTTAATCGGGTCTTGATTCGCTTGACGCTGCTG”, the binding signal with GST-Ap-NF-kB RHD was determined as 8.57 z-score; in test [1], 6.39 z-score; in test [2], 7.65 z-score; with GST-Co-NF-kB, 2.69 z-score; in the test with GST-Dm-Relish it was 8.51 z-score; with GST-Aq-NF-kB, 6.37 z-score. In the test with GST-Hu-p50, this sequence registered a binding signal of 7.11 z-score.
As to “CCGATTAACATCAGGTATCCCCATGATGTTAATCGGGTCTTGATTCGCTTGACGCTGCTG”, the binding signal in the test with GST-Ap-NF-kB RHD was determined as 5.17 z-score; in test [1] it was 3.31 z-score; in test [2] it was 4.07 z-score; in the test with GST-Co-NF-kB it was 3.11 z-score; in the test with GST-Dm-Relish, 5 z-score; with GST-Aq-NF-kB it was 3 z-score. This sequence yielded a binding signal with GST-Hu-p50 of 3 z-score.
Regarding “CCGATTAACATCAGAACTTCCCCTGATGTTAATCGGGTCTTGATTCGCTTGACGCTGCTG”, the binding signal with GST-Ap-NF-kB RHD amounted to 7.33 z-score; in test [1] it was 9 z-score; in test [2] it was 7.95 z-score; with GST-Co-NF-kB, 6.75 z-score; with GST-Dm-Relish, 7.85 z-score; with GST-Aq-NF-kB, 7.57 z-score. Also, the binding signal with GST-Hu-p50 is 6.4 z-score.
For the sequence “CCGATTAACATCAGGGGGACAACTGATGTTAATCGGGTCTTGATTCGCTTGACGCTGCTG”, the binding signal with GST-Ap-NF-kB RHD was 5.19 z-score; in test [1] it was 5.15 z-score; in test [2], 4.83 z-score; with GST-Co-NF-kB, 6.16 z-score; with GST-Dm-Relish, 3.66 z-score; with GST-Aq-NF-kB, 4.24 z-score. For the same sequence, the binding signal with GST-Hu-p50 turned out to be 4.46 z-score.
For “CCGATTAACATCAAAAATACCCCTGATGTTAATCGGGTCTTGATTCGCTTGACGCTGCTG”, the binding signal with GST-Ap-NF-kB RHD stood at 7.44 z-score; in test [1] it was 8.45 z-score; in test [2], 7.96 z-score; with GST-Co-NF-kB it was 6.5 z-score; in the test with GST-Dm-Relish, 7.71 z-score; with GST-Aq-NF-kB, 7.5 z-score. The sequence also showed a binding signal with GST-Hu-p50 of 6.44 z-score.
Turning to “CCGATTAACATCAAATTTCCCACTGATGTTAATCGGGTCTTGATTCGCTTGACGCTGCTG”, the binding signal with GST-Ap-NF-kB RHD is 2.73 z-score; in test [1], 4.26 z-score; in test [2] it was 4.5 z-score; with GST-Co-NF-kB, 4.39 z-score; with GST-Dm-Relish it was 3.33 z-score; with GST-Aq-NF-kB, 4.27 z-score. The binding signal in the test with GST-Hu-p50 came to 4.02 z-score.
As to “CCGATTAACATCAGGGGAACCACTGATGTTAATCGGGTCTTGATTCGCTTGACGCTGCTG”, the binding signal is 7.59 z-score with GST-Ap-NF-kB RHD; 6.92 z-score in test [1]; 7.26 z-score in test [2]; 5.2 z-score with GST-Co-NF-kB; 10.4 z-score in the test with GST-Dm-Relish; 7.58 z-score in the test with GST-Aq-NF-kB. The sequence also gave a binding signal in the test with GST-Hu-p50 of 5.33 z-score.
“CCGATTAACATCAGGGCTGCCCCTGATGTTAATCGGGTCTTGATTCGCTTGACGCTGCTG”: the binding signal with GST-Ap-NF-kB RHD came to 4.09 z-score; in test [1] it was 3.62 z-score; in test [2], 1.89 z-score; with GST-Co-NF-kB, 1.21 z-score; with GST-Dm-Relish, 4.09 z-score; with GST-Aq-NF-kB, 6.85 z-score. Besides, in the test with GST-Hu-p50, the binding signal was 3.48 z-score.
